High-throughput results from PubChem BioAssay.
Most compounds without a hit are left out; they make up all but 1.1% or so of the library.
AmpC no deterg: blocks E. coli AmpC beta-lactamase in detergent-free assay. P00811. AID 485341. AmpC nitrocefin hydrolysis, absorbance 480 nm, 0.0001% Triton. hit rate 0.52% among 330,000. Potency, µM (top dose mostly 57.1 µM), for inactives: at the highest dose activity change, negative = inhibition, actives largely listed as inhibitors;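 note: plate controls were no compound for no effect and no enzyme for full effect; nearly all actives have a fitted effect of over 20% in size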
Target sequence (P00811 whole entry, looked up): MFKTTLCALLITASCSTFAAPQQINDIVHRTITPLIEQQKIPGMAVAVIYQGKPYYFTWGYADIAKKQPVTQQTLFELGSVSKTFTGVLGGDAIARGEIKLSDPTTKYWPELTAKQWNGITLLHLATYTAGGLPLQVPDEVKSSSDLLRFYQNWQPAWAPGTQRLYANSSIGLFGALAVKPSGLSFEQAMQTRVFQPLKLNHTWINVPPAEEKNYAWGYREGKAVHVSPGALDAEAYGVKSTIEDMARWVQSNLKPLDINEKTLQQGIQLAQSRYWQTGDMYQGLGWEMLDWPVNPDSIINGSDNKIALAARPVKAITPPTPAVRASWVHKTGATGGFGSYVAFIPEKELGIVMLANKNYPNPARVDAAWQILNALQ
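AmpC (5.3 nM in the dispensed reagent) in 20 mM phosphate pH 7.0 with 0.01% (detergent screen) or 0.0001% Triton X-100 was preincubated with compounds for 15 min at room temperature. Nitrocefin was then added from an 800 uM solution, and hydrolysis was followed at 480 nm.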
Giardia FBPA inh: Giardia lamblia aldolase inhibition | A8B2U2 | purified Giardia FBPA | Potency, µM (highest dose often 59.6 µM), for inactives: at the highest dose activity, negative = inhibition, usual class: inhibitors | hit rate 0.71% among 290,000; note: % is set by controls: 0 for no effect and ±100 for the full control effect; nearly all actives have a fitted effect of over 55% in size
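40 nM FBPA preincubated 10 min at RT with compound (up to 57.5 uM final), then substrate plus GAPDH/TPI/NAD/arsenate coupling and diaphorase/resazurin added. Fluorescence read after 20 min at RT, 525/598 nm.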
AmpC inh detg: inhibitors of E. coli AmpC beta-lactamase with detergent; P00811; AmpC hydrolysis of nitrocefin, absorbance 480 nm, 0.01% Triton; Potency, µM (series often up to 114 µM), without a hit: at the highest dose activity change, negative = inhibition, hits mostly inhibitors; hit rate 0.041% among 370,000; AID 485294;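 note: 0% = no-compound wells and -100% = no-enzyme wells; nearly all actives have a fitted effect of over 25% in size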
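20 mM phosphate pH 7.0 + 0.01% (detergent screen) or 0.0001% Triton X-100; 5.3 nM AmpC reagent; cpd preinc 15 min RT; nitrocefin (800 uM stock) to start; A480 q20 s × 4 min; Activity was normalised to no-enzyme and no-compound control wells.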
SARS PLpro yeast: inhibitors of SARS-CoV papain-like protease in yeast. S. cerevisiae expressing SARS-CoV PLpro, growth rescue. Potency, µM (highest dose often 32.9 µM), inactives show top-dose activity, positive = growth rescue, actives largely listed as activators. hit rate 0.19% among 330,000. AID 485353; calls by dose curve; note: 0% is about no effect; nearly all actives have a fitted effect of over 55% in size
The depositor's hits bear a star; ? = inconclusive; · = no result shown; [ ] = another dose, or the depositor's remark. Unless noted, calls come from the whole dose curve; as a rule, active = well fitted curve in the direction sought with a large enough effect; inconclusive = small, poorly fitted or top-dose-only effect, or another doubt; inactive = no such curve, though single readings can be large; an effect the other way counts as inactive or inconclusive. Potency is the fitted concentration of half-maximal effect.

SMILES	AmpC no deterg	Giardia FBPA inh	AmpC inh detg	SARS PLpro yeast
CC(CN1CCN(C)CC1)OC(=O)c1ccccc1 (configuration not stated)	44%	-9%	1%	-1%
CCCc1c(C)c2c(C)[nH]nc2oc1=O	-10%	-9%	?	1%
COc1cc(/C=N/NC(=O)CSc2cc(C)c(Br)cc2C)ccc1O	-55%	1%	2%	-8%
CC(C)(C)OC(=O)C[C@@H]1C/C=C\C[C@@H](CC(=O)N[C@@H](CO)Cc2ccccc2)C(=O)NC[C@@H](c2ccccc2)OC1=O	246%	·	·	1%
CC(C)(C)c1ccc(/C=N/NC(=S)NC2CCCCC2)cc1	-42%	-1%	?	20µM*
COc1cccc(CN2CCNC(=O)C2CC(=O)N(C)CC2CCOCC2)c1 (configuration not stated)	20%	·	8%	4%
CCCN(CCC)C(=O)Cn1c(=O)n(CCCCC(=O)NC2CCCC2)c(=O)c2ccccc21	0.32µM*	1%	-1%	1%
COc1ccc(NC(=S)Nc2cccc3cnccc23)cc1	-36%	?	-8%	-5%
COc1ccccc1/C=N/n1cnnc1	-11%	-2%	13%	-3%
C=CCOc1c(Cl)cc(CNc2ccc(N(C)C)cc2)cc1OC	-5%	4.5µM*	8%	-1%
COC(=O)COc1ccc(S(=O)(=O)NCCC2=CCCCC2)cc1C	-1%	-5%	1%	-16%
FC(F)(F)c1cccc(N2CCN(C(=S)NC3CCCC3)CC2)c1	0.25µM*	-2%	5%	-12%
COC(=O)C/C=C/[C@@H](C)[C@@H](/C=N/OC[C@@H](C)[C@H](OCc1ccccc1)C(C)C)NS(=O)(=O)c1ccc(C)cc1	28µM*	-12%	?	1%
COc1ccc(S(=O)(=O)N(C)CC(=O)Nc2ccc3c(c2)OCO3)cc1	5%	-5%	-14%	-4%
C[C@@]12C=CC(=O)C=C1CCC1C3CC(O)[C@@](O)(C(=O)CO)[C@]3(C)CC(O)[C@]12F (some centres not stated)	·	5%	·	·
CCNC(=O)Cc1ccc(NS(=O)(=O)c2ccc(F)cc2)cc1	-44%	3%	-6%	0%
O=C(NCc1ccc2c(c1)OCO2)c1ccncc1	-7%	2%	-4%	16µM*
COc1ccc(NC(=O)CSc2nc3c(c(=O)n2-c2ccccc2OC)SCC3)cc1	35µM*	-13%	-11%	5%
O=C(Oc1ccc2c(c1)OCO2)c1cc2c(s1)CCC2	16µM*	?	-12%	1%
CCN(CC)C(=O)C1CCCN(C/C=C/c2ccccc2)C1 (configuration not stated)	0.28µM*	4%	0%	-1%
COc1ccc(C2=Nn3c(nnc3-c3cc(OC)cc(OC)c3)SC2)cc1	·	-4%	·	·
O=c1c(Cc2ccccc2)c(O)c2cccc3c4c(n1c23)CCCC4	7.9µM*	0%	0%	-2%
COc1cc(OC)c2c(c1C(CCN1CCN(c3ccccc3)CC1)c1ccc(N(C)C)cc1)OC(=O)CC2c1ccc(N(C)C)cc1 (configuration not stated)	·	4%	·	·
Oc1cccc(/C=N/NC(=S)Nc2cccnc2)c1O	32µM*	-12%	-4%	-12%
CCN(C/C=C/C#CC(C)(C)C)Cc1cccc(OCc2cc(-c3ccsc3)cs2)c1	·	-5%	·	·
SMILES	AmpC no deterg	Giardia FBPA inh	AmpC inh detg	SARS PLpro yeast
N#CCCCS(=O)(=O)c1nnnn1-c1ccc(F)cc1Br	·	0%	·	·
O=C(CNC1CCCCCC1)Nc1ccc(S(=O)(=O)NC2CC2)cc1	0.16µM*	1%	0%	4%
CCC(=O)Nc1nc2c(s1)COc1ccccc1-2	2.8µM*	0%	4%	-11%
OCCCNCc1ccc(Cl)cc1Cl	-10%	0%	-3%	1%
CC(C)(C)NC(=O)[C@@H]1C[C@H]2CCCC[C@@H]2CN1C[C@H](O)[C@H](Cc1ccccc1)NC(=O)[C@@H](CC(N)=O)NC(=O)c1ccc2ccccc2n1	·	0%[21.7 µM]	·	·
Cc1cc(Cl)ccc1Oc1ccccc1C(=O)CC#N	4µM*	-17%	10%	-4%
COc1ccc(OC)c2sc(NC(=O)C3=COCCO3)nc12	1%	-12%	2%	0%
CC(C)OCCCNC(=S)Nc1ccc(S(N)(=O)=O)cc1	-32%	14µM*	-4%	10%
